In the library only some 1.6% were active in any assay of this set; here they are far more common.
KCNQ2 pot: KCNQ2 (rat) channel potentiation. B-score at 10 µM. CHO-K1 KCNQ2, FluxOR thallium flux fluorescence; stronger effect = higher value. AID 2239. 310,000 tested, 0.54% active;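 active = fluorescence ratio B-score at least 3 SD of library B-scores, with initial fluorescence B-score within 3 of them, cut at about 5.3 in these data; same plate scores as AID 2156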;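 note: B-score of peak minus minimum over baseline fluorescence ratio after K+ and Tl+ stimulus; positive B-score means potentiation of KCNQ2 with more thallium influx and brighter signal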
Target sequence (O88943 whole entry, looked up): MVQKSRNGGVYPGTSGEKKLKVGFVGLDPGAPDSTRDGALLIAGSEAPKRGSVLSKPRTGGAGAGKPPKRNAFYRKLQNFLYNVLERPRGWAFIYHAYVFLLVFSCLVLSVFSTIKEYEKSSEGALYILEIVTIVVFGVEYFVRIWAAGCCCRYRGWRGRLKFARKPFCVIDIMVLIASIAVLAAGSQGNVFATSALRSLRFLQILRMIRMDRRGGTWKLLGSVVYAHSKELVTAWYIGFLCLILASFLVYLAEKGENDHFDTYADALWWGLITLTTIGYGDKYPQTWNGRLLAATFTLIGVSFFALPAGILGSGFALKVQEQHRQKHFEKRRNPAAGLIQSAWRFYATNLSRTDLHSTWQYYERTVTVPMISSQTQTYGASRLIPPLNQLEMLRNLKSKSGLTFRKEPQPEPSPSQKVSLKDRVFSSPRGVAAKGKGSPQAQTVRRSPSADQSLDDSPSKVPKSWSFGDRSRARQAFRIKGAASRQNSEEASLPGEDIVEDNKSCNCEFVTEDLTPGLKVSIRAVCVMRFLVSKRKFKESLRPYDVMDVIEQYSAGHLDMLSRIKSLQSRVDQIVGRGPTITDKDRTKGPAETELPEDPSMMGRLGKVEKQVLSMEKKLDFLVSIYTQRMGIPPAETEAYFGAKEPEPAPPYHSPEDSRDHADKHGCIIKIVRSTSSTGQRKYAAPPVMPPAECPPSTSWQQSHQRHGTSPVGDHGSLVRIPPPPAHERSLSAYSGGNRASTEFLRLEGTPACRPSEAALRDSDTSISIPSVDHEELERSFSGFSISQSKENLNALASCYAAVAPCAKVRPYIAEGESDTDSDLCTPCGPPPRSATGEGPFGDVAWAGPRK
KCNQ2 block: inhibitors of rat KCNQ2 potassium channel; AID 2156; B-score at 10 µM; CHO-K1 KCNQ2, FluxOR thallium flux, 20 min; stronger effect = lower value; O88943; 310,000 tested, 1.1% active;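 active = fluorescence ratio B-score at most minus 3 library SDs, with starting brightness B-score within 2 library SDs, cut at about -5.5 in these data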
Kir21 conf inh: confirmation of mouse Kir2.1 potassium channel inhibitors | shares compounds with KCNQ2 pot | Kir2.1-expressing cells, FluxOR thallium flux fluorescence; stronger effect = lower value | Tl flux remaining, % of negative control (stronger effect = lower value), % at 10 µM | 2,300 tested, 41% active;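 active = Primary-screen hit whose thallium flux fell at least 3 control SD below untreated wells in both duplicates, with normal baseline fluorescence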;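 note: 0% = blank wells without stimulus and 100% = stimulated no-compound controls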
HEK293 Tl flux: counter-screen for Kir2.1 inhibitors: effect in parental HEK293 cells; shares compounds with KCNQ2 pot; FluxOR thallium flux fluorescence; 0% = unstimulated blank wells; FluxOR signal as % of negative control (100 = no effect), % at 10 µM; 2,300 tested, 19% active;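 active = dye signal at least 3 control SD above or below untreated wells in both duplicates, raw fluorescence within 3, either direction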;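 note: percent is based on the flux ratio of peak minus minimum fluorescence over baseline F0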
CHO-K1 Tl ctr: parental CHO-K1 activity in KCNQ2 potentiator counter-screen | shares compounds with KCNQ2 pot | parental CHO-K1 cells, FluxOR thallium flux fluorescence; zero = vehicle mean+3SD, 100% = vehicle-minus-blank window | activity increase over 3SD of controls, % at 10 µM | 1,200 tested, 43% active;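 active = signal rise of at least 3 SD above the untreated control mean, in both duplicate wells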;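 note: counter screen of KCNQ2 potentiator hits so any rise reflects channel-independent effects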
KCNQ1 sel pot: selectivity of KCNQ2 potentiators: effect on human KCNQ1. CHO KCNQ1 stable, FluxOR thallium flux fluorescence; beyond 3SD, as % of vehicle-control signal. AID 2283. shares compounds with KCNQ2 pot. activation over 3SD threshold, % at 10 µM. 1,200 tested, 28% active;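 active = fluorescence ratio rise of at least 3 SD of vehicle wells above their mean, in both replicate wells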;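 note: 0% = vehicle mean plus 3 SD and 100% = vehicle minus unstimulated blank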
KCNQ2 pot confirm: confirmation of rat KCNQ2 potassium channel potentiators | AID 2287 | CHO-KCNQ2 cells, FluxOR thallium flux fluorescence | shares compounds with KCNQ2 pot | potentiation, less the hit threshold, % at 10 µM | 1,200 tested, 68% active;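 active = fluorescence ratio rising 3 SD or more over the vehicle control mean in both replicates, plus primary screen hit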;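 note: peak minus minimum thallium fluorescence divided by baseline after K/Tl stimulus; 0% = vehicle mean plus 3 SD and 100% = vehicle minus unstimulated blank difference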
Kir21 spec: mouse Kir2.1 off-target activity of KCNQ2 potentiators; activity over 3SD threshold, % at 10 µM; HEK293 Kir2.1, FluxOR thallium flux fluorescence; shares compounds with KCNQ2 pot; 1,200 tested, 2% active; AID 2345;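 active = fluorescence ratio rise of at least 3 SD above the vehicle-control mean, seen in both replicates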;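 note: 0% = vehicle mean plus 3 SD and 100% = vehicle minus no-stimulus blank window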
KCNQ2 W236L MoA: rat KCNQ2 W236L mutant potentiation by KCNQ2 potentiators; shares compounds with KCNQ2 pot; CHO KCNQ2-W236L, automated patch clamp current; current increase over 3SD of negative controls (%), stronger effect = higher value, % at 25 µM; 940 tested, 10% active; AID 2558;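 active = current increase at least 3 SD of the untreated controls above them in both duplicate recordings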
Starred values were filed as active, the others as inactive; i = inactive; . = no result given.

SMILES	KCNQ2 pot	KCNQ2 block	Kir21 conf inh	HEK293 Tl flux	others
CN1CCN(C(=S)c2cn(Cc3ccc(Br)cc3)c3ccccc23)CC1	.	i	.	.
Cc1cc(Nc2cccc([N+](=O)[O-])c2)c2cccc(C)c2n1	.	i	.	.
O=S1(=O)C=C(Oc2ccc(F)cc2)c2ccccc21	0.45	i	.	.
COc1ccc(NC(=O)C(Cl)=C(Cl)Cl)cn1	.	i	.	.
Cc1cc(C)c(S(=O)(=O)Nc2nccs2)c(C)c1	.	i	.	.
O=C(N/N=C/c1ccc(OCc2ccccc2)cc1)c1ccco1	0.07	i	.	.
CCCCC(CC(O)COCCC)c1n[nH]c(=S)n1-c1ccccc1 (centres undefined)	0.44	i	.	.
COCCNCC(O)CON=C1c2ccccc2-c2ccccc21 (centres undefined)	.	i	32%*	i
N=C1S/C(=C\c2ccc(-c3cccc(Cl)c3)o2)C(=O)N1c1nccs1	6.5*	i	i	i	CHO-K1 Tl ctr=-7;KCNQ1 sel pot=-22;KCNQ2 pot confirm=6.8*;Kir21 spec=-39;KCNQ2 W236L MoA=i
COc1cccc(NC(=O)NCCc2ccc(Cl)cc2)c1	.	i	.	.
CC(C)CO/C(=N/S(=O)(=O)c1ccccc1)c1ccccc1	0.96	i	.	.
COc1ccc(CNCC(O)(c2ccccc2)c2ccc(Cl)cc2)cc1 (centres undefined)	-5.6	-5.6*	62%*	i
O=C1C=CC(=O)N1CCNc1ncc(C(F)(F)F)cc1Cl	.	i	74%*	i
CCc1ccc(NC(=O)CSc2nc3nc(C)cc(C)n3n2)cc1	.	i	.	.
O=C(CSc1nc2ccccc2[nH]1)Nc1nc(-c2ccc(Br)cc2)cs1	.	i	.	.
C=CCn1c(Cc2cccs2)nnc1SCC(=O)Nc1cc(OC)cc(OC)c1	.	i	.	.
Cc1cccc(C(=O)N=c2sccn2C)c1[N+](=O)[O-]	0.7	i	.	.
Cc1ccc(C(C)C)c(OCCCCN2CCNCC2)c1	0.18	i	44%*	i
CCOC(=O)c1c(-c2ccc(C)o2)csc1NC(=O)CN1CCOCC1	.	i	.	.
CCC(NC(=S)NC1CCCCC1)c1ccccc1 (centres undefined)	12*	i	.	.	CHO-K1 Tl ctr=-9;KCNQ1 sel pot=-1;KCNQ2 pot confirm=28*;Kir21 spec=-59;KCNQ2 W236L MoA=i
NS(=O)(=O)c1ccc(CCNCc2cc(Br)ccc2OCc2ccccc2F)cc1	.	i	64%*	i
O=C(Cn1cnc2ccccc2c1=O)NCc1cccs1	0.34	i	.	.
Cc1cc2c(NC3CCCCC3)ncnc2s1	1	i	.	.
Cc1cccc(NC(=O)CCCc2ccccc2)c1	.	i	.	.
O=C(C1CCCN(S(=O)(=O)c2cc(Cl)ccc2Cl)C1)N1CCOCC1 (centres undefined)	1.5	i	.	.
SMILES	KCNQ2 pot	KCNQ2 block	Kir21 conf inh	HEK293 Tl flux	others
Cc1ccc(OCCCCNC2CCCC(C)C2C)c(C)c1 (centres undefined)	.	i	i	i
CC(=O)c1ccc(NC(=O)C2CC2c2ccccc2)cc1 (centres undefined)	1.5	i	.	.
Cc1ccc(NC(=O)CSc2nnc(-c3ccncc3)n2N)cc1C	0.69	i	.	.
CCOc1cc(CNC(C)(C)CO)cc(Br)c1OCc1ccc(Cl)cc1Cl	-7.7	-7.7*	22%*	i
CN(c1ccc(O)cc1)S(=O)(=O)c1ccc2ccccc2c1	0.65	i	50%*	i
Cc1cccc(NC(=O)C(=O)NNC(=O)c2ccc(C(C)(C)C)cc2)c1	16*	i	i	i	CHO-K1 Tl ctr=22*;KCNQ1 sel pot=4.1*;KCNQ2 pot confirm=44*;Kir21 spec=-31;KCNQ2 W236L MoA=i
Cc1nc(SCC(=O)N2CCCCC2)c2c(C)c(C)sc2n1	7.4*	i	i	i	CHO-K1 Tl ctr=-10;KCNQ1 sel pot=100*;KCNQ2 pot confirm=41*;Kir21 spec=-35;KCNQ2 W236L MoA=i
COc1ccc(NC(=O)CSCC(=O)Nc2ccccc2N2CCCCC2)cc1	6.7*	i	.	.	CHO-K1 Tl ctr=19*;KCNQ1 sel pot=60*;KCNQ2 pot confirm=-22;Kir21 spec=-65
COc1ccc(CCNC(=O)C(C)SCc2ccccc2)cc1 (centres undefined)	0.39	i	41%*	i
CCOc1ccc(CCNC(=O)COC(=O)c2cccnc2SC)cc1OCC	.	i	.	.
O=C1CC(NS(=O)(=O)c2ccc([N+](=O)[O-])cc2)CN1c1cccc(F)c1 (centres undefined)	0.98	i	.	.
O=C(Nc1ccccc1C(=O)NCc1cccnc1)c1ccccc1F	1.6	i	.	.
Cc1cc(C)cc(OCC(=O)Nc2ccccc2N2CCCCC2)c1	.	i	.	.
CC(NS(=O)(=O)c1ccccc1)C1CC2CCC1C2 (centres undefined)	3.1	i	.	.
O=C(CC(=O)c1ccccc1)Nc1ccc(Cl)cc1	1.9	i	.	.
CSc1ccc(-c2sc(Nc3ccccc3)n[n+]2-c2ccccc2)cc1	.	i	.	.
Cc1ccc(Nc2cc(C)nc(NCc3ccccc3)n2)cc1	.	i	.	.
CNC(=O)/C(=C\c1cccc(Oc2ccccc2)c1)NC(=O)c1ccccc1	.	i	.	.
CC(=O)NCCNC(=O)c1ccc(CSc2nc3ccccc3s2)cc1	1	i	.	.
Cc1ccc(N2C(=O)CCC2=O)c(C)c1	.	i	.	.
COc1ccc(OC)c(NC(=O)NC2CCCCCCC2)c1	12*	i	i	i	CHO-K1 Tl ctr=-15;KCNQ1 sel pot=-28;KCNQ2 pot confirm=3.5*;Kir21 spec=-42;KCNQ2 W236L MoA=i
CCOC(=S)NC(=O)c1sc2ccccc2c1Cl	21*	i	i	356%*	CHO-K1 Tl ctr=-2;KCNQ1 sel pot=-6;KCNQ2 pot confirm=62*;Kir21 spec=-37;KCNQ2 W236L MoA=i
CCOc1ccc(S(=O)(=O)NCCC(=O)NCC(c2ccc(F)cc2)N2CCOCC2)cc1 (centres undefined)	1.4	i	.	.
CCOC(=O)CNC(=O)COc1ccc(Cl)cc1Br	.	i	.	.
CC(C)Oc1ccc(CNC(=O)CC(c2ccccc2)c2cc(Cl)ccc2O)cc1 (centres undefined)	15*	i	i	128%*	CHO-K1 Tl ctr=11*;KCNQ1 sel pot=18*;KCNQ2 pot confirm=59*;Kir21 spec=-21;KCNQ2 W236L MoA=i
CC(C)CN(C(=O)COC(=O)CNC(=O)c1sc2ccccc2c1Cl)C1CCS(=O)(=O)C1 (centres undefined)	0.6	i	i	75%*

Screening results deposited in PubChem by Johns Hopkins Ion Channel Center.
